Inconclusive results are not listed. Activity calls are given as the source filed them. Unless noted, calls follow the shape of the dose curve; as a rule, active = well fitted curve in the direction sought with a large enough effect in the repeat runs; inconclusive = weak or mixed curves; inactive = no such curve, though single readings can be large; an effect the other way counts as inactive or inconclusive.
How the values were obtained:
[1] = qHTS assay to identify small molecule antagonists of the estrogen related receptor (ERR) signaling pathway from Tox21 library - cell viability counter screen (AID 1224834); also: nearly all actives have a fitted effect of over 30% in size
Outline: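 ERR reporter cells were plated 6 h before compound addition, then exposed to test compounds in DMSO for 17.5 h at 37 C. Viability was read as CellTiter-Fluor fluorescence after a 30-minute incubation at 37 C.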

[2] = biological target: Luciferin 4-monooxygenase (Photinus pyralis) (UniProt P08659); assay: qHTS assay to identify small molecule inhibitors of firefly luciferase (AID 1224835); also: nearly all actives have a fitted effect of over 25% in size
Outline: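 Inhibition of purified Photinus luciferase is measured by luminescence. Substrate levels (D-luciferin, ATP) sit at their KM values. Each compound is tested in a concentration series.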

[3] = qHTS assay to identify small molecule agonists of the constitutive androstane receptor (CAR) signaling pathway - cell viability counter screen (AID 1224836); also: nearly all actives have a fitted effect of over 45% in size
Outline: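 Counter screen multiplexed with the CAR reporter readout: HepG2 cells co-transfected with hCAR and the CYP2B6-2.2kb construct receive a 15-concentration compound series and 0.75 uM PK11195 (final), then CellTiter-Fluor fluorescence is read after 23 h.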

[4] = qHTS assay to identify small molecule antagonists of the constitutive androstane receptor (CAR) signaling pathway - cell viability counter screen (AID 1224837); also: nearly all actives have a fitted effect of over 45% in size
Outline: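 HepG2 cells stably expressing hCAR and a CYP2B6-2.2kb reporter were plated and pre-incubated 4 hr at 37 C/5% CO2, then given compounds at 15 concentrations plus 50 nM CITCO (final). After 23 hr, viability was read by CellTiter-Fluor fluorescence.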

[5] = qHTS assay to identify small molecule antagonists of the estrogen related receptor signaling pathway with the pleiotropic PPARgamma coactivator (PGC) from Tox21 10K library - cell viability counter screen (AID 1224840; active = well fitted cell-killing curve with a large enough effect in the repeat runs, not every such curve was filed as active; also: nearly all actives have a fitted effect of over 40% in size)
Outline: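 PGC/ERR cells were seeded at 2,000 cells/well and left 6 hours at 37 C/5% CO2 before pin-tool addition of compounds in DMSO. After 17.5 hours at 37 C, CellTiter-Fluor was added and fluorescence read 30 minutes later.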

[6] = biological target: Thyrotropin receptor (Homo sapiens) (UniProt P16473); assay: qHTS assay to identify small molecule agonists of the thyroid stimulating hormone receptor (TSHR) signaling pathway (AID 1224843; calls by dose curve; also: nearly all actives have a fitted effect of over 45% in size)
Outline: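 HEK293 cells stably bearing the thyrotropin receptor were plated at 800 cells/well and challenged with compound (30 min, RT). Accumulated cAMP was quantified via cAMP-d2 competing for cryptate-tagged antibody.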

[7] = qHTS assay to identify small molecule agonists of the hypoxia (HIF-1) signaling pathway - cell viability counter screen (AID 1224844; calls by dose curve; also: nearly all actives have a fitted effect of over 50% in size)
Outline: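 HRE-bla ME-180 cells in medium with 0.5% dialyzed FBS were preincubated 5 hrs at 37C, exposed to compounds for 17 hrs, then viability was read as CellTiter-Glo luminescence after 30 min at room temperature, in the reporter wells.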

[8] = qHTS assay to identify small molecule agonists of H2AX (AID 1224845; active = well fitted activation curve with a large enough effect in the signal ratio in the repeat runs, not every such curve was filed as active; the % refers to the signal ratio)
Outline: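 Phospho-H2AX Ser139 measured by HTRF (ex 320 nm; em 665 and 620 nm) after 24 hr antibody incubation. Compounds, 15 concentrations, 0.76% DMSO, were applied to CHO-K1 cells for 3hr at 37C before lysis.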

[9] = qHTS assay to identify small molecule agonists of H2AX - cell viability counter screen (AID 1224847; calls by dose curve; also: nearly all actives have a fitted effect of over 30% in size; also: potency is read from the fitted curve at half-maximal effect)
Outline: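 We seed wild-type CHO-K1 cells overnight, treat them for 3 hr at 37C with compounds in 15-concentration series, and quantify remaining viability by CellTiter-Glo luminescence.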

[10] = qHTS RealTime-Glo MT Cell Viability Assay in HepG2 cells - 24 hour (AID 1224867); also: nearly all actives have a fitted effect of over 50% in size
Outline: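 Tox21 10K library screened in qHTS format on HepG2 cells carrying RealTime-Glo reagents. Compounds were added after a 5 h preincubation, and the luminescent signal from continuous culture was measured repeatedly during 40 h treatment.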

[11] = qHTS RealTime-Glo MT Cell Viability Assay in HEK293 cells - 32 hour (AID 1224868); also: top concentration of the series differs between compounds; nearly all actives have a fitted effect of over 50% in size
Outline: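 Luminescence generated by NanoLuc from substrate produced by living HEK293 cells served as the viability signal. Each value reflects the reading at its stated time point during continuous 40 h compound exposure at 37 C.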

[12] = A CellTox Green Cytotoxicity Assay to monitor cytotoxicity in HEK293 cells - 0 hour (AID 1224869); also: nearly all actives have a fitted effect of over 50% in size
Outline: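 HEK293 cells premixed with CellTox Green dye were seeded at 600 cells/well and left 5 h at 37 C/5% CO2 before pin transfer of 23 nL compound in DMSO. Fluorescence from dye bound to dead-cell DNA was read during 40 h treatment.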

[13] = qHTS RealTime-Glo MT Cell Viability Assay in HepG2 cells - 40 hour (AID 1224870); also: nearly all actives have a fitted effect of over 50% in size
Outline: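 Real-time viability: cells seeded at 600 per well together with NanoLuc and cell-permeant prosubstrate, compounds added after 5 h incubation. Luminescence tracked at 0, 8, 16, 24, 32 and 40 h of exposure.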

[14] = qHTS assay to identify small molecule agonists of the hypoxia (HIF-1) signaling pathway (AID 1224846; active = well fitted activation curve with a large enough effect in the signal ratio in the repeat runs, not every such curve was filed as active; the % refers to the signal ratio)
Outline: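 HRE-bla ME-180 cells (beta-lactamase reporter under hypoxia response element) were plated at 2,000 cells/well in medium with 0.5% dialyzed FBS, rested 5 hrs, then given compounds in DMSO for 17 hrs at 37C, 5% CO2. Reporter induction was read with CCF4-AM FRET substrate.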

[15] = biological target: Nuclear receptor subfamily 1 group I member 3 (Homo sapiens) (UniProt Q14994); assay: qHTS assay to identify small molecule antagonists of the constitutive androstane receptor (CAR) signaling pathway (AID 1224838); also: nearly all actives have a fitted effect of over 40% in size
Outline: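 HepG2 cells stably co-transfected with hCAR and a CYP2B6-2.2kb luciferase reporter were seeded 4 h before compound addition at 15 concentrations. Cells were stimulated with 50 nM CITCO (final) for 24 h at 37 C; luciferase luminescence was then read.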

[16] = biological target: Nuclear receptor subfamily 1 group I member 3 (Homo sapiens) (UniProt Q14994); assay: qHTS assay to identify small molecule agonists of the constitutive androstane receptor (CAR) signaling pathway (AID 1224839); also: nearly all actives have a fitted effect of over 15% in size; also: potency is read from the fitted curve at half-maximal effect
Outline: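 A 15-concentration quantitative screen uses HepG2 cells co-transfected stably with human CAR and CYP2B6-2.2kb reporter. Treatment lasts 24 h with 0.75 uM PK11195 final present; ONE-Glo luminescence is the signal.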

[17] = qHTS assay to identify small molecule antagonists of the estrogen related receptor signaling pathway with the pleiotropic PPARgamma coactivator (PGC) from Tox21 10K library (AID 1224841; call rule not given here)
Outline: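 PGC/ERR reporter cells were seeded at 2,000 cells/well and held 6 hours at 37 C/5% CO2 before pin-tool addition of compounds in DMSO. After 18 hours at 37 C, One-Glo was added and luminescence read after 30 minutes at room temperature.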

[18] = qHTS assay to identify small molecule agonists of the estrogen related receptor signaling pathway with the pleiotropic PPARgamma coactivator (PGC) from Tox21 10K library (AID 1224842); also: nearly all actives have a fitted effect of over 15% in size
Outline: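 Luminescence from One-Glo (30 min, room temperature) measured after PGC/ERR cells had 18 h at 37 C with pinned compound (23 nL in DMSO). Cells had been seeded at 2,000 per well and pre-incubated 6 h.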

[19] = qHTS assay to identify small molecule antagonists of the estrogen related receptor (ERR) signaling pathway from Tox21 library (AID 1224848); also: nearly all actives have a fitted effect of over 50% in size
Outline: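 Reading was by luminescence 30 min after ONE-Glo addition. Before that, ERR cells at 2,000 per well had rested 6 h at 37 C/5% CO2 and then received pin-tooled compounds in DMSO for 18 h at 37 C.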

[20] = qHTS assay to identify small molecule agonists of the estrogen related receptor (ERR) signaling pathway from Tox21 library (AID 1224849; calls by dose curve; also: nearly all actives have a fitted effect of over 15% in size); details: ERR reporter cell line, ONE-Glo luciferase, 18 h; at 92.4 µM (top of the series) unless noted
Outline: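 ERR reporter cell line (NTP) seeded, rested 6 h at 37 C/5% CO2, then pinned with Tox21 compounds in DMSO. After 18 h at 37 C, ONE-Glo luciferase luminescence was read following 30 min at room temperature.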
% is scaled to controls: 0 for no effect and ±100 for the full control effect.

Nuclear receptor subfamily 1 group I member 3 (Homo sapiens), sequence (Q14994 whole entry, looked up): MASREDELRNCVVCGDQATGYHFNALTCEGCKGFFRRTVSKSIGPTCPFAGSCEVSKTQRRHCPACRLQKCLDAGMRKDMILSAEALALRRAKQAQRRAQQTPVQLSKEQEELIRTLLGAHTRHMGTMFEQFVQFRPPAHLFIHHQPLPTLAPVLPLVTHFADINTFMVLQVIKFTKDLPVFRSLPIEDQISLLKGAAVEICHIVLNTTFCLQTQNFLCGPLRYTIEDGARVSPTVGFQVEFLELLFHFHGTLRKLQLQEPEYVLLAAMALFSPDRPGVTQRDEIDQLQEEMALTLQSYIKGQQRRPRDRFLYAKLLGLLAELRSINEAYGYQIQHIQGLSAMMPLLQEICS
Thyrotropin receptor (Homo sapiens), sequence (P16473 whole entry, looked up): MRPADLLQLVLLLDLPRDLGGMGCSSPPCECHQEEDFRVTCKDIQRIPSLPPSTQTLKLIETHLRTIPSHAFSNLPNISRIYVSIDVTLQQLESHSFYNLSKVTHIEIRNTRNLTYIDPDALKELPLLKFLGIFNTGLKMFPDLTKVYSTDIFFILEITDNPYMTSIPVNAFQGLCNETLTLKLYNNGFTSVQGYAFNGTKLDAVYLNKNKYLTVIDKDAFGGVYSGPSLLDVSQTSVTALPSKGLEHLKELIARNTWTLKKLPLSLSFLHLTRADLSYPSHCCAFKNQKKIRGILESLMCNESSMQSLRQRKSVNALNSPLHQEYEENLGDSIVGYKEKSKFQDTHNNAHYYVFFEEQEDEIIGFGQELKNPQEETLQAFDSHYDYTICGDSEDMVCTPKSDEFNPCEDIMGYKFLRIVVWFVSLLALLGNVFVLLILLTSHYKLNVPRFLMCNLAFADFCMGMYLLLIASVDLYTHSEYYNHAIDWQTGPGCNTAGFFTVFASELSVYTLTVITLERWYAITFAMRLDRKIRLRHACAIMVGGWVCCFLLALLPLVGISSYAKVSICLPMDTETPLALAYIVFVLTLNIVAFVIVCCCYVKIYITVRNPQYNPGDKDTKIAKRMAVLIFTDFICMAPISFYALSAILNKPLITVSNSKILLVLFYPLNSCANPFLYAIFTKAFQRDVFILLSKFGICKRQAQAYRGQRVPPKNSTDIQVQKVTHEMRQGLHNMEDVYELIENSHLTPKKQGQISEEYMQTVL
Luciferin 4-monooxygenase (Photinus pyralis), sequence (P08659 whole entry, looked up): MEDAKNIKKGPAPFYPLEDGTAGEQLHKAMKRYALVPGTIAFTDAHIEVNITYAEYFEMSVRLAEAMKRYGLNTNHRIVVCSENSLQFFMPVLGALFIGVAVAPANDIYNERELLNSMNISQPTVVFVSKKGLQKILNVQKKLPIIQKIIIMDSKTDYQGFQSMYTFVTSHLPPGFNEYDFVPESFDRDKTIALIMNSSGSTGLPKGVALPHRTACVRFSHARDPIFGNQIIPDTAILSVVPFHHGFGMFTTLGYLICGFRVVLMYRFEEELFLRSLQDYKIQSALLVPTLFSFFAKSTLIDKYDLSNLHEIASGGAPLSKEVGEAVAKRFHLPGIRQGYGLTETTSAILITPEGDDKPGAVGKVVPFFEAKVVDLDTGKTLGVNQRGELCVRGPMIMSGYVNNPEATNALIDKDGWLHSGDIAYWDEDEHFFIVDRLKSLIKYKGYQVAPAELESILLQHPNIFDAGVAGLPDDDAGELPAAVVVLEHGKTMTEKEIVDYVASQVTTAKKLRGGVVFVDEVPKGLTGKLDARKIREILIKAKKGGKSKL

CCCCOCCOCCOCCOCCO
inactive: Potency [1] | Potency [2] | Potency [3] | Potency [4] | Potency [5] | Potency [6] | Potency [7] | Potency [8] | Potency [9] | Potency [10] | Potency [11] | Potency [12] | Potency [13]

OCCC1CCCCN1 (stereo unspecified)
inactive: Potency [1] | Potency [2] | Potency [3] | Potency [4] | Potency [5] | Potency [6] | Potency [7] | Potency [8] | Potency [10] | Potency [11] | Potency [12] | Potency [13]

S=C(S)NCCNC(=S)S
inactive: Potency [1] | Potency [2] | Potency [3] | Potency [4] | Potency [5] | Potency [6] | Potency [7] | Potency [8] | outcome [14] | Potency [9] | Potency [10] | Potency [12] | Potency [13]

CC(=O)N(CC(=O)N(C)C)c1ccccc1
inactive: Potency [1] | Potency [2] | Potency [4] | Potency [15] | Potency [16] | Potency [17] | Potency [18] | Potency [6] | Potency [8] | outcome [14] | Potency [19] | activity change, positive = activation [20] 0.995% [at 42.5 µM] | Potency [10] | Potency [12] | Potency [13]

CC(=O)/C=C/C1C(C)=CCCC1(C)C (stereo unspecified)
inactive: Potency [1] | Potency [2] | Potency [3] | Potency [4] | Potency [8] | outcome [14] | Potency [9] | Potency [10] | Potency [11] | Potency [12] | Potency [13]

CC(C)c1ccc2c(C(C)C)cc(C(C)C)c(S(=O)(=O)O)c2c1
inactive: Potency [1] | Potency [2] | Potency [3] | Potency [4] | Potency [6] | Potency [8] | outcome [14] | Potency [10] | Potency [11] | Potency [12] | Potency [13]

N#CCc1cccc(C(F)(F)F)c1
inactive: Potency [1] | Potency [2] | Potency [3] | Potency [4] | Potency [5] | Potency [6] | Potency [8] | outcome [14] | Potency [9] | Potency [10] | Potency [11] | Potency [12] | Potency [13]

CN(C)CCCNCCCN
inactive: Potency [1] | Potency [2] | Potency [4] | Potency [15] | Potency [16] | Potency [5] | Potency [6] | Potency [7] | Potency [8] | outcome [14] | Potency [9] | Potency [10] | Potency [12] | Potency [13]

Cc1c(Cn2ccnc2)c2ccccc2n1CCC(=O)O
inactive: Potency [1] | Potency [2] | Potency [3] | Potency [4] | Potency [5] | Potency [6] | Potency [7] | Potency [8] | outcome [14] | Potency [10] | Potency [11] | Potency [12] | Potency [13]

C=CC(C)(CCC=C(C)C)OC(=O)c1ccccc1 (stereo unspecified)
inactive: Potency [1] | Potency [2] | Potency [3] | Potency [4] | Potency [6] | Potency [7] | outcome [14] | Potency [10] | Potency [11] | Potency [12] | Potency [13]

CCCCC(CC)COCCCN (stereo unspecified)
inactive: Potency [1] | Potency [2] | Potency [3] | Potency [4] | Potency [5] | Potency [6] | Potency [7] | Potency [8] | outcome [14] | activity change, positive = activation [20] -26.6% | Potency [10] | Potency [12] | Potency [13]

O=S(=O)(O)c1ccc(O)c2ncccc12
inactive: Potency [1] | Potency [2] | Potency [3] | Potency [4] | Potency [5] | Potency [6] | Potency [7] | outcome [14] | Potency [10] | Potency [11] | Potency [12] | Potency [13]

CC(CN)CCCN (stereo unspecified)
active: Potency [9] 0.357 µM
inactive: Potency [1] | Potency [2] | Potency [4] | Potency [15] | Potency [16] | Potency [17] | Potency [6] | Potency [7] | Potency [8] | outcome [14] | Potency [19] | activity change, positive = activation [20] -0.964% | Potency [10] | Potency [11] | Potency [12] | Potency [13]

COC(Cc1ccccc1)OC
inactive: Potency [1] | Potency [2] | Potency [4] | Potency [15] | Potency [16] | Potency [5] | Potency [6] | Potency [7] | outcome [14] | Potency [9] | Potency [10] | Potency [11] | Potency [12] | Potency [13]

Cc1nc2ccccc2n1Cc1ccc(Cl)cc1
inactive: Potency [1] | Potency [2] | Potency [3] | Potency [5] | Potency [7] | Potency [8] | outcome [14] | Potency [9] | Potency [10] | Potency [12] | Potency [13]
active: Potency [16] 11.9 µM

C1CCC2OC2C1 (stereo unspecified)
inactive: Potency [1] | Potency [2] | Potency [3] | Potency [4] | Potency [5] | Potency [6] | Potency [7] | Potency [8] | outcome [14] | Potency [9] | Potency [10] | Potency [12] | Potency [13]

O=C(/C=C/c1ccc(O)c(O)c1)O[C@@H]1C[C@](O)(C(=O)O)C[C@@H](O)[C@H]1O
inactive: Potency [1] | Potency [2] | Potency [3] | Potency [4] | Potency [5] | Potency [7] | Potency [9] | Potency [10] | Potency [11] | Potency [12]

CC(C)(Oc1ccc(Cl)cc1)C(=O)OCCCOC(=O)C(C)(C)Oc1ccc(Cl)cc1
inactive: Potency [1] | Potency [2] | Potency [3] | Potency [4] | Potency [5] | Potency [7] | Potency [8] | Potency [9] | Potency [10] | Potency [11] | Potency [12] | Potency [13]

Cc1ccc(C)o1
inactive: Potency [1] | Potency [2] | Potency [4] | Potency [15] | Potency [16] | Potency [5] | Potency [17] | Potency [18] | Potency [6] | Potency [7] | Potency [8] | Potency [9] | Potency [19] | activity change, positive = activation [20] 0.55% | Potency [10] | Potency [12] | Potency [13]
